High-throughput results (PubChem BioAssay)
An excerpt weighted towards active compounds, which were near 1.5% of everything screened.
AI-2 QS modul: modulates the Vibrio harveyi AI-2 quorum sensing system | Vibrio harveyi JMH597 AI-2 luminescence/OD600 ratio, 9 h; active compounds read low; strain lacks LuxN and CqsS sensors; 0 = neutral-control median | activity change, % at 7.5 µM | 300,000 compounds, 0.4% hits; in the data active means activity change below about -75%, passing the limit was not always enough;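 further: luminescence divided by OD600 gain over 9 h not by final OD600 alone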
ARNT TACC3 PPI: ARNT/TACC3 interaction disruption. Q9Y6A5. AlphaScreen His-ARNT PAS-B/GST-TACC3 binding, luminescence; TACC3 fragment carries E629A point mutation. inhibition, % at 9.99 µM. 390,000 compounds, 0.66% hits;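 active means mean inhibition of replicates at least 50% and at least half of replicates each reaching 50%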;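 further: 0% = complete ARNT plus TACC3 wells and 100% = ARNT alone without TACC3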
sPLA2-III inh: Blocks human group III sPLA2 activity. QFRET BODIPY PC-A2 liposome hydrolysis, fluorescence. inhibition, % at 12.2 µM. 370,000 compounds, 0.56% hits;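 active means inhibition above mean plus 3 SD of compounds lying within the high and low control bounds, cut at about 19% in these data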;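 further: 0% = median of test compound wells and 100% = no enzyme DMSO wells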
Target sequence (Q9NZ20 whole entry, looked up): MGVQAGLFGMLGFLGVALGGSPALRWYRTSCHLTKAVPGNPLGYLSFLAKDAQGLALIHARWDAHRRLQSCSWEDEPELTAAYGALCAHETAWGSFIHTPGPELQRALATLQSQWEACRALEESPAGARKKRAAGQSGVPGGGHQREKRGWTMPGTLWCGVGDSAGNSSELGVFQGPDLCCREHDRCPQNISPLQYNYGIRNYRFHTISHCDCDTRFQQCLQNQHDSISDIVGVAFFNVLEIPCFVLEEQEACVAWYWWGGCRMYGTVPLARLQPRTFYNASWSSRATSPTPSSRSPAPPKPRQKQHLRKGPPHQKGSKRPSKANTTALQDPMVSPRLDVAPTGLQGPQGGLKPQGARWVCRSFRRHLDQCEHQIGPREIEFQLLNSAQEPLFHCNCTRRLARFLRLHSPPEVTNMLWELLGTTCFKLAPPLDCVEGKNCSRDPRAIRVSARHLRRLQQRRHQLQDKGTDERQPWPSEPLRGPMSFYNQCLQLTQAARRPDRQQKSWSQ
Rin1 Abl inh: human Rin1-Abl interaction inhibition; P00519+Q13671; 360,000 compounds, 0.4% hits; inhibition, % at 7.35 µM; TR-FRET Rin1/Abl binding, biochemical; in the data active means inhibition above about 5%, passing the limit was not always enough
sPLA2 confirm: human GIII-sPLA2 inhibition, confirmation; 2,000 compounds, 34% hits; recombinant hGIII-sPLA2, BODIPY PC-A2 QFRET fluorescence; shares compounds with sPLA2-III inh; inhibition, % at 12.2 µM;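 active means mean inhibition across triplicates above the hit cutoff set in the earlier primary screen, cut at about 19% in these data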;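 further: 0% = enzyme with DMSO and 100% = DMSO wells lacking enzyme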
535nm interf: 535nm fluorescence interference, HGIII-sPLA2 counter-screen; shares compounds with sPLA2-III inh; BODIPY FL product fluorescence interference, QFRET; inhibition, % at 12.2 µM; 2,000 compounds, 8.5% hits; AID 743282;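 active means average inhibition above the solvent-only control mean plus 3 SD, cut at about 6% in these data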;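 further: 0% = DMSO with substrate plus product and 100% = DMSO with substrate alone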
535nm interf DR: 535nm optical interference dose response, HGIII-sPLA2 counter-screen | IC50, µM | BODIPY FL product fluorescence interference, cell-free | shares compounds with sPLA2-III inh | AID 743455 | 240 tested, under 10 active;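 active means IC50 at or below 10 µM; inactive means IC50 above 10 µM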
* marks the source's active call; other numbers are inactive results; · = no result given.

SMILES | AI-2 QS modul | ARNT TACC3 PPI | sPLA2-III inh | Rin1 Abl inh | sPLA2 confirm | 535nm interf | others
O=C(CCCNC(=O)c1ccc(Cl)cc1)Nc1ccccc1F | 15.4 | -5.1 | 20.8* | 1.2 | -3.4 | -4.5
CS(=O)(=O)N1CCCC(C(=O)NCc2cccs2)C1 (stereo not drawn) | 13.9 | 1.8 | 20.0* | 4.6 | -3.5 | -0.9
CCOc1ncccc1C(=O)OCC(=O)Nc1c(C)cccc1C | 29.8 | -1.5 | 9.3 | 0.6 | · | ·
CN1CCN(C(=O)C[C@H]2CC[C@H]3[C@@H](COC[C@H](O)CN3C(=O)Nc3ccc(Cl)cc3)O2)CC1 | · | 4.2 | · | · | · | ·
Cc1ccc(OCCN2CCN(C)CC2)c([N+](=O)[O-])c1 | 9.8 | -11.3 | 22.2* | 1.6 | -1.0 | -5.3
CO[C@H]1CN(C)C(=O)c2cc(NC(=O)NC3CCCCC3)ccc2OC[C@H](C)N(C(C)=O)C[C@@H]1C | · | -0.2 | · | · | · | ·
CCOc1ccc(C(=O)/C=C/c2ccc(SC)cc2)cc1 | -12.0 | -1.8 | -12.0 | -1.4 | · | ·
S=C(Nc1ccccc1)Nc1nc2ccccc2n1CCOc1ccccc1 | 25.8 | -1.8 | 21.3* | -0.3 | 25.4* | 0.2
C[C@H]1CN([C@@H](C)CO)C(=O)c2cc(C#CC3CCCC3)cnc2O[C@H]1CN(C)Cc1ccncc1 | · | -5.3 | · | · | · | ·
O=C(C[C@@H]1C=C[C@@H](NC(=O)Nc2ccc(F)cc2)[C@H](CO)O1)NCc1cccc(F)c1 | · | -3.0 | · | · | · | ·
CN1C(=O)c2cc(NC(=O)c3cccs3)ccc2OC[C@H]2O[C@H](CC(=O)O)CC[C@@H]21 | · | 8.7 | · | · | · | ·
COC(=O)[C@@]1(Cc2ccccc2)N=C(c2ccc(OCCCO)cc2)O[C@H]1c1ccccc1 | · | 3.7 | · | · | · | ·
Cc1ccc(S(=O)(=O)N2c3ccccc3-c3c(ssc3=S)C2(C)C)cc1 | 14.5 | 17.1 | 27.8* | -0.5 | 24.2* | 4.7
Cc1cc(C(=O)Nc2cccc3c2O[C@H](CN(C)C(=O)Nc2c(C)noc2C)[C@H](C)CN([C@@H](C)CO)C3=O)n(C)n1 | · | -5.2 | · | · | · | ·
Cc1cccc(NC(=S)NNC(=O)c2ccc3c(c2)OCO3)c1 | 19.7 | 4.0 | 22.9* | -2.8 | 42.9* | -0.3 | 535nm interf DR=>122
CCn1c2ccccc2c2cc(NC(=O)c3ccc(Br)o3)ccc21 | 13.3 | -1.5 | 20.9* | 0.4 | 15.8 | -2.4
CCN(CC)c1ccc(-c2n[nH]c(=S)n2-c2ccccc2)cc1 | 6.0 | 3.0 | 19.5* | 2.7 | 44.2* | 4.6 | 535nm interf DR=>122
C[C@@H]1CN([C@H](C)CO)S(=O)(=O)c2ccc(C#Cc3ccccc3F)cc2O[C@H]1CN(C)C | · | 11.3 | · | · | · | ·
Cc1onc(-c2ccccc2)c1C(=O)NC(=S)NNC(=O)c1ccc(O)cc1 | 55.8 | 21.3 | 9.3 | -1.3 | · | ·
CN(C)S(=O)(=O)c1cccc(C(=O)Nc2ccc(N3CCOCC3)cc2)c1 | 24.6 | -8.3 | 24.5* | -2.3 | 3.7 | -1.9
Cn1ncc(Br)c1C(=O)N1CCc2ccccc21 | 20.0 | 2.8 | 3.0 | 3.3 | · | ·
C/C(=N\OCC(=O)Nc1nc2ccccc2s1)c1ccccc1 | 1.4 | -4.6 | 19.3* | -0.2 | 0.3 | -1.9
COc1ccc(NC(=O)N2CCCCC2c2cccnc2)cc1 (stereo not drawn) | 9.7 | 1.2 | 22.5* | 1.4 | 3.8 | -4.9
O=c1oc(-c2ccc(Cl)c(Cl)c2)nn1-c1ccc(C(F)(F)F)cn1 | 47.9 | · | 30.3* | -0.5 | 22.9* | 7.8*
COCCn1c(C)cc(C(=O)COC(=O)c2cncc(Br)c2)c1C | 13.5 | · | 21.3* | 0.8 | 5.9 | -7.8
SMILES | AI-2 QS modul | ARNT TACC3 PPI | sPLA2-III inh | Rin1 Abl inh | sPLA2 confirm | 535nm interf | others
Cc1ccccc1/C=N/NC(=O)Cn1cnc([N+](=O)[O-])n1 | 19.5 | 4.0 | 8.2 | -2.6 | · | ·
CCCCNC(=S)N/N=C/c1cccc(OCC)c1O | 13.7 | 0.8 | 24.3* | -0.6 | 28.1* | -5.2 | 535nm interf DR=>122
O=C(NNC(=O)c1ccc2ccccc2c1O)NC1CCCCC1 | 16.5 | -3.0 | 26.5* | -4.5 | 17.6 | 1.0
CCNc1nc(NCC)nc(OCCOC(=O)Nc2ccccc2)n1 | -0.9 | 7.7 | 19.4* | 1.4 | -5.2 | -5.9
O=C(C[C@H]1C[C@H]2c3cc(NS(=O)(=O)c4ccccc4)ccc3O[C@H]2[C@@H](CO)O1)NCC1CC1 | · | 8.7 | · | · | · | ·
Cc1ccc(S(=O)(=O)N(C)C[C@H]2OCCCC[C@H](C)Oc3ccc(NS(=O)(=O)c4ccc(Cl)cc4)cc3C(=O)N([C@H](C)CO)C[C@@H]2C)cc1 | · | 15.3 | · | · | · | ·
O=c1cc(-c2ccc(O)c(O)c2)oc2cc(O)cc(O)c12 | 16.9 | 12.7 | -10.3 | 1.2 | · | ·
Cc1ccc2c(c1)C1CS(=O)(=O)N(CCc3ccccc3)C(=O)N1C2 (stereo not drawn) | · | · | 19.3* | · | 2.4 | -8.6
Cc1cc(C)c2nc(NNC(=O)c3ccc(S(=O)(=O)N4CCCCC4)cc3)sc2c1 | 87.9 | 29.0 | 45.8* | 0.9 | 53.4* | -2.4 | 535nm interf DR=>122
CCOC(=O)N1CCN(S(=O)(=O)c2ccc(C(=O)NNc3nc4c(C)cccc4s3)cc2)CC1 | 57.8 | 20.8 | 33.4* | 2.6 | 39.4* | -0.8 | 535nm interf DR=>122
C[n+]1cc2c3c(ccc2c2ccc4cc5c(cc4c21)OCO5)OCO3 | · | · | 47.7* | · | 45.7* | -2.9 | 535nm interf DR=>122
C[C@H]1CN([C@@H](C)CO)C(=O)c2cc(NS(=O)(=O)c3ccc(F)cc3)ccc2O[C@@H]1CN(C)S(=O)(=O)c1ccc(F)cc1 | · | -4.4 | · | · | · | ·
COc1ccc2cc3[n+](cc2c1O)CCc1cc2c(cc1-3)OCO2 | · | · | 7.5 | · | · | ·
O=C(Nc1ccc(N2CCCCCC2)cc1)c1ccc[nH]1 | · | 30.6 | 22.0* | 3.5 | 33.5* | -5.8 | 535nm interf DR=>122
O=C1CN(C(=O)c2ccccc2Cl)c2ccccc2N1 | 3.0 | -0.8 | 20.5* | 0.9 | -3.1 | -1.8
CN1CCN(C(c2ccc(C(F)(F)F)cc2)c2ccc3cccnc3c2O)CC1 (stereo not drawn) | · | · | 7.9 | · | · | ·
COCC(=O)N1C[C@@H]2[C@H](c3ccccc31)[C@@H](CO)N2C(=O)C1CCCCC1 | · | -3.4 | · | · | · | ·
O=C(Nc1ccccc1C(F)(F)F)C1CCCC1 | 5.5 | 30.3 | 5.2 | -2.1 | · | ·
O=C(Nc1ccncc1)Nc1cccc(Cl)c1 | 10.2 | -3.6 | -13.1 | -1.1 | · | ·
O=C(O)/C=C/C(=O)NCCc1ccc(Cl)cc1 | 15.0 | -11.2 | 21.8* | 0.0 | 5.8 | -3.7
C/C=C/c1ccc([C@@H]2[C@@H](CO)N(C(=O)CC)[C@H]2CN(C)S(C)(=O)=O)cc1 | · | -3.6 | · | · | · | ·
CCn1c(=S)[nH]c2scc(-c3cccs3)c2c1=O | 8.2 | -6.2 | 17.7 | -0.8 | · | ·
